Compounds with a hit are over-represented: about 31% of the library has one in this group of screens.
CYP2C19 inh – blockers of cytochrome P450 2C19 activity – biochemical, luminescence, ADME assay, primary screen; P33261; inhibition, % at 5 µM; CYP2C19 Supersomes, luciferin-H EGE luminescence, 30 min; 96,000 tested, 21% active;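 active = CYP2C19 inhibition above a set limit at 5 µM in the primary screen, cut at about 50% in these data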;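 note: plate controls were negative control wells for no effect and 2.5 mM tranylcypromine positive control for full effect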
PLAP act – PLAP enzyme activators, biochemical, luminescence, HTS | Alkaline phosphatase, placental type (Homo sapiens), P05187 | purified PLAP enzyme, luminescent substrate read-out; active compounds read high | activation fold at 20 µM | 96,000 tested, 1.2% active | AID 696, 2007; in the data active = activation fold above about 2
CYP2C19 act – human CYP2C19 activators, primary screen, biochemical, luminescence. Cytochrome P450 2C19 (Homo sapiens), P33261. recombinant CYP2C19, luciferin-H EGE luminescence; active compounds read high; 0 = fully inhibited enzyme, 1 = untreated enzyme. activation factor at 5 µM. 96,000 tested, under 10 active. AID 1025, 2008;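 active = activation factor of at least 2 at 5 µM in the primary screen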;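 note: 0 = wells with 2.5 mM tranylcypromine and 1 = vehicle-only wells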
CYP2C9 act – human CYP2C9 activators, primary screen, biochemical, luminescence. AID 1024, 2008. recombinant CYP2C9, luciferin-H conversion; active compounds read high; factor 1 = untreated enzyme, 0 = blocked. activation factor at 5 µM. 96,000 tested, 1.4% active;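 active = activation factor of 2 or more for CYP2C9 at a 5 µM dose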;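 note: 0 = sulfaphenazole-blocked wells and 1 = vehicle-only wells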
Target sequence (P11712 whole entry, looked up): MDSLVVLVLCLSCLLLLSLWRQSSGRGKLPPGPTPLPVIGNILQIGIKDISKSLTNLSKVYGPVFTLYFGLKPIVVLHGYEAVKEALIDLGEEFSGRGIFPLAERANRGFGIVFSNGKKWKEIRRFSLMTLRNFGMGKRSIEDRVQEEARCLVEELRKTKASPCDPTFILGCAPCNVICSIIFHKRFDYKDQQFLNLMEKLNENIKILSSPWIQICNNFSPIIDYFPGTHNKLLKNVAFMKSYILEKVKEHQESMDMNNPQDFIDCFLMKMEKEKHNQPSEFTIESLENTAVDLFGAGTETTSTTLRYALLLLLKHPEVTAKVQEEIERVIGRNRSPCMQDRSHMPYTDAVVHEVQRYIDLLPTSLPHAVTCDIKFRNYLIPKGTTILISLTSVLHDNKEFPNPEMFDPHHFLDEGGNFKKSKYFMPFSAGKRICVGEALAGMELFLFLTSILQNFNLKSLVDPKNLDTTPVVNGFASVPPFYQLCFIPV
CYP2C9 inhib – blockers of cytochrome P450 2C9 activity – biochemical, luminescence, ADME assay, primary screen; P11712; CYP2C9 Supersomes, luciferin-H conversion; inhibition, % at 5 µM; 96,000 tested, 20% active; AID 777, 2007;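 active = blocking of liver enzyme CYP2C9 beyond about 50% at 5 µM, limit read from the data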
* hit, by the source's call; . = not tested or not shown.

SMILES | CYP2C19 inh | PLAP act | CYP2C19 act | CYP2C9 act | CYP2C9 inhib
CCOC(=O)N1CCC(NC(=O)CSCc2nc(-c3sccc3C)oc2C)CC1 | 41 | 1.5 | 0.6 | 0.8 | 22
COc1cccc(NC(=O)CN2C(=O)COc3ccc(Cl)cc32)c1 | 92* | 0.9 | 0.1 | 0.2 | 78*
CCOC(=O)C1=C(C)Nc2nnnn2C1c1ccc(OC)c(Br)c1 (stereo not given) | 40 | 1.1 | 0.6 | 0.3 | 67*
CCOC(=O)CCC(=O)Nc1ccccc1C(N)=O | -3 | 0.9 | 1 | 1 | 3
COc1ccccc1NC(=O)N(c1c(N)n(Cc2ccccc2)c(=O)[nH]c1=O)C1CCCC1 | 7 | 1.1 | 0.9 | 1.1 | -6
CN(CC(=O)OCC(=O)Nc1ccccc1)S(=O)(=O)c1ccc(Cl)cc1 | 32 | 0.8 | 0.7 | 0.5 | 49
COc1ccc(NC(=O)c2sc(SCc3ccccc3)nc2N)cc1 | 0 | 0.6 | 1 | 0.9 | 12
CC(C)n1cnc2cc(NCc3ccco3)ccc21 | 23 | 1.2 | 0.8 | 0.8 | 18
O=C1CCN(Cc2nnnn2CC2CCCO2)c2ccccc2N1 (stereo not given) | -10 | 1 | 1.1 | 1.1 | -9
Cn1c(N2CCOCC2)nc(-c2ccccc2)c1-c1ccccc1 | 6 | 1.6 | 0.9 | 2* | -98
COC(=O)C(Cc1cnc(Cl)s1)(C(=O)OC)c1ccc(C(F)(F)F)cc1[N+](=O)[O-] | 87* | 1.4 | 0.1 | 0.5 | 51*
O=C(c1ccccc1CCc1ccccc1)N1CCOCC1 | 40 | 1.2 | 0.6 | 1.1 | -11
Cc1ccc2c(c1)C=CC(C)N2C(=O)c1ccccc1 (stereo not given) | 19 | 1 | 0.8 | 0.8 | 22
COc1ccc(S(=O)(=O)Nc2ccc(NC(C)=O)cc2)cc1 | 97* | 0.9 | 0 | 0.1 | 90*
COc1ccc(-c2nc(CS(=O)CC(=O)NCc3ccco3)c(C)o2)cc1 (stereo not given) | 29 | 1.3 | 0.7 | 0.7 | 33
O=C1COc2ccc(C(=O)CSc3nnc(-c4cccs4)n3Cc3ccccc3)cc2N1 | 52* | 1.6 | 0.5 | 0.4 | 63*
COc1ccc(-n2c(Cc3cccn3C)nnc2SCC(=O)NCc2ccco2)cc1 | -12 | 1.3 | 1.1 | 0.7 | 25
C/C(=N\NC(=S)NC(C)C)c1ccc(-n2ccnc2)cc1 | 90* | 1 | 0.1 | 0 | 99*
Cc1cc(NC(=O)COC(=O)C2CCN(S(=O)(=O)c3cccc(Cl)c3Cl)CC2)no1 | 14 | 0.8 | 0.9 | 0.9 | 15
Cc1csc2nc(=O)c3ccccc3n12 | 2 | 0.9 | 1 | 1 | 2
N#Cc1c(NC(=O)c2ccncc2)sc2c1CCC2 | 73* | 1.1 | 0.3 | 0.5 | 53*
O=C(CN1CCC(n2nnc3cc(F)ccc32)CC1)Nc1ccc2c(c1)CCC2 | 44 | 1.2 | 0.6 | 0.6 | 45
CC12C(=O)N(CCC(=O)O)C(=O)C1C1C=CC2C1 (stereo not given) | 7 | 1 | 0.9 | 1 | 2
Cc1nn(-c2ccc(F)cc2)c(C)c1NS(=O)(=O)c1ccc2ccccc2c1 | 50 | 1.1 | 0.5 | 1 | 3
CCOc1cc(S(=O)(=O)n2c(C)nc3ccccc32)ccc1F | 99* | 1.5 | 0 | 0.1 | 86*
SMILES | CYP2C19 inh | PLAP act | CYP2C19 act | CYP2C9 act | CYP2C9 inhib
CC(C)[C@H](NC(=O)OC(C)(C)C)c1nnc(SCC(=O)Nc2ccc(Br)cc2)o1 | 49 | 1.5 | 0.5 | 0.3 | 70*
CC(=O)CSc1nc(N)c(C#N)c(-c2cccs2)c1C#N | -13 | 0.7 | 1.1 | 0.4 | 60*
CCCOc1ccc(C(=O)CCNc2ccc(C)c(Cl)c2)cc1 | 60* | 1 | 0.4 | 0.8 | 20
COC(=O)c1sccc1-n1cccc1C(=O)N1CCOCC1 | 41 | 0.9 | 0.6 | 0.9 | 11
COc1ccc(S(=O)(=O)Nc2ccc(S(=O)(=O)N3CCOCC3)cc2)cc1C | 76* | 1.3 | 0.2 | 0.1 | 93*
CC1Cc2ccccc2N1C(=O)CSc1nnnn1C1CCCC1 (stereo not given) | 26 | 1.1 | 0.7 | 0.4 | 58*
COc1ccc(C2SCC(=O)N2CC23CC4CC(CC(C4)C2)C3)cc1 (stereo not given) | -6 | 1.2 | 1.1 | 0.9 | 15
CCn1c(=O)cc(SCC(=O)N2CCN(C(=O)c3ccco3)CC2)c2ccccc21 | 9 | 1.1 | 0.9 | 1 | 5
CCOC(=O)c1ccccc1OCc1cc(/C=N/n2cnnc2)ccc1OC | 61* | 1.1 | 0.4 | 0.3 | 71*
CCn1c(COc2cccc(C)c2)nnc1SCC(=O)Nc1cccc(C(=O)OC)c1 | 32 | 0.8 | 0.7 | 0.4 | 56*
Cc1ccc(C(=O)O/N=C/c2c(N3CCOCC3)n(C)c3ccccc23)cc1 | 68* | 1.5 | 0.3 | 0.2 | 84*
COCCCn1c(C2CCCCC2)nc2oc3cc(OC)ccc3c(=O)c2c1=O | 52* | 1.6 | 0.5 | 0.3 | 70*
CCOC(=O)c1c(N)sc(C(=O)N2CCCCCC2)c1C | 81* | 1.2 | 0.2 | 0.7 | 34
Cc1cc(C)n(-c2nc3c(c(=O)[nH]c(=O)n3C)n2CC(O)COc2ccccc2C)n1 (stereo not given) | 74* | 1.6 | 0.3 | 0.8 | 19
CC(Oc1ccc(Cl)cc1)C(=O)Nc1nccs1 (stereo not given) | 41 | 1.1 | 0.6 | 0.6 | 37
COC(=O)Nc1ccc(S(=O)(=O)N(CCO)CCO)cc1 | 1 | 0.8 | 1 | 0.9 | 12
O=C(NCc1ccco1)c1ccc2nc3sc4c(c3c(=O)n2c1)CCCC4 | 19 | 1.3 | 0.8 | 0.6 | 40
CC(=O)Nc1ccc(S(=O)(=O)NC(CC(=O)N(C)Cc2ccccc2)C(C)C)cc1 (stereo not given) | 25 | 1 | 0.7 | 1 | -2
O=C(O)C1CCN(C(=O)c2ccc(Cl)cc2)CC1 | -2 | 1 | 1 | 1.2 | -17
N#CC(c1ccc(F)cc1)c1ccc(C(=O)c2ccccc2)cc1 (stereo not given) | 76* | . | 0.2 | 0.1 | 91*
c1ccc(N2CCN(c3ncccn3)CC2)cc1 | 29 | 1.1 | 0.7 | 0.7 | 26
c1ccc(Cn2ncc3c(NCc4ccco4)ncnc32)cc1 | 19 | 1 | 0.8 | 1.1 | -6
CC1Oc2ccccc2N(CC(=O)N2CCCc3ccccc32)C1=O (stereo not given) | 44 | 1.1 | 0.6 | 0.7 | 33
COC(=O)c1cc(C(=O)OC)cc(S(=O)(=O)Nc2ccc(Cl)c(N)c2)c1 | 94* | 0.8 | 0.1 | 1 | 2
Cc1ccc(C)c(N2CCN(CCCNC(=O)Cn3cc4c(n3)CCC(C)C4)CC2)c1 (stereo not given) | 28 | 1.3 | 0.7 | 0.7 | 31
CC(C)(C)OC(=O)N1CC(O)CC1C(=O)OCC(=O)c1ccc(Cl)cc1 (stereo not given) | 55* | 1.4 | 0.5 | 0.8 | 22
C=CCn1c(SCC(=O)NCc2ccccc2)nnc1-c1ccccc1O | 71* | 1.4 | 0.3 | 0.3 | 74*
CCN(CC)S(=O)(=O)c1ccc(N2CCCCC2)c(C(=O)Nc2ccccc2N2CCOCC2)c1 | 59* | 1.6 | 0.4 | 0.6 | 36
